Data reported in article PMC4336329 (PLoS ONE, 2015).
In all, about 310,000 compounds went through this assay and about 14,000 (4.5%) showed an effect of 50% or more. Effects have a minus sign here. This is one part of a sample in which strong results are shown more often than they occur.

Target: human ether-à-go-go-related gene (hERG) potassium channel (human, UniProt Q12809)
Assay: primary screen, population patch clamp on CHO cells stably expressing hERG; higher = less effect of the substance
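Also: peak tail current of the secondary pulse compared with the same well before compound.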

Sequence of human ether-à-go-go-related gene (hERG) potassium channel (Q12809 whole entry, looked up): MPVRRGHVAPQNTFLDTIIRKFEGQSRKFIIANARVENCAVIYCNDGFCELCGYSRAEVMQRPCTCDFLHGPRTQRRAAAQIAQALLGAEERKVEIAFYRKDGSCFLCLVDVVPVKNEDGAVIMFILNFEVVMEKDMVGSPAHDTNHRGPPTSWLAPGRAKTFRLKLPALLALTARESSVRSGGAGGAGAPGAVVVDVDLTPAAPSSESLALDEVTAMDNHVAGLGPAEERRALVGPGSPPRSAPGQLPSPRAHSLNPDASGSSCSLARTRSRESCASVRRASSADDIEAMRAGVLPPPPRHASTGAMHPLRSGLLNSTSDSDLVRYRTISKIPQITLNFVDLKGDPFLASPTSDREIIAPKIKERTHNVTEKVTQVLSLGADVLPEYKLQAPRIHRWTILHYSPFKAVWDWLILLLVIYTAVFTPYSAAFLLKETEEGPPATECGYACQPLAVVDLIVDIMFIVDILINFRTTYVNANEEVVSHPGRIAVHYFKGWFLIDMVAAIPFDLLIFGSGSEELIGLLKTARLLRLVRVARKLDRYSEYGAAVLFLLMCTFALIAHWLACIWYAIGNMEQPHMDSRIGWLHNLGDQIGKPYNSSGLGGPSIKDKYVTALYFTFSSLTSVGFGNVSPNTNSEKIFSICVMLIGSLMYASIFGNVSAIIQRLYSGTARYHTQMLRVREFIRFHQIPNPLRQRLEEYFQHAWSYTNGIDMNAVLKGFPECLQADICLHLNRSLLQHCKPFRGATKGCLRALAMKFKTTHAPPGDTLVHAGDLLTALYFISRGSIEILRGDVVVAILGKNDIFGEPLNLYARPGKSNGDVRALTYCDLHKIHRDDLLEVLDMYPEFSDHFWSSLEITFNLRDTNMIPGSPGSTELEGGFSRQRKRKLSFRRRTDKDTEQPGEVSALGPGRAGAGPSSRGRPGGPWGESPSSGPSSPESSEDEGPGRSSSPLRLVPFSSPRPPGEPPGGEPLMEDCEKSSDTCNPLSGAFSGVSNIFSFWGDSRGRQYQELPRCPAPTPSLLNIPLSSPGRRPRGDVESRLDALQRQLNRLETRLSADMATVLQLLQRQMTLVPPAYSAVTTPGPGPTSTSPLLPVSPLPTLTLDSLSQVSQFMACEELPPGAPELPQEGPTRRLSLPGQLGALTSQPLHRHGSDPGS

Compared with `COc1ccc(CC(=O)NCc2ccc(F)cc2)cc1S(=O)(=O)N1CCOCC1`, `Cc1ccc(CNS(=O)(=O)c2ccc3c(c2)NC(=O)C(C)S3)cc1` (centres unmarked) is higher in “hERG current change (%, negative = inhibition) at 10uM” value: -8.29% for the first, -1.22% for the second.

First: CCCn1c2ccccc2c2cnn(CC(=O)NCCN(C)C)c(=O)c21
Second: CCCn1c2ccccc2c2cnn(CC(=O)NCCN(CC)CC)c(=O)c21
The “hERG current change (%, negative = inhibition) at 10uM” value of the first is higher: -60.1% for the first, -66.6% for the second.

First: CCCn1c2ccccc2c2cnn(CC(=O)NCCOC)c(=O)c21
Second: CCCn1c2ccccc2c2cnn(CC(=O)OC)c(=O)c21
The “hERG current change (%, negative = inhibition) at 10uM” value of the first is lower: -5.71% for the first, -0.361% for the second.

First: CCCn1c2ccccc2c2cnn(CC(=O)N(CC)CC)c(=O)c21
Second: CCCn1c2ccccc2c2cnn(CC(=O)NC(C)CC)c(=O)c21 (centres unmarked)
The “hERG current change (%, negative = inhibition) at 10uM” value of the first is lower: -2.37% for the first, 7.84% for the second.

Going from `Cc1ccc(S(=O)(=O)N2CCN(CC(=O)N(CC(C)C)c3c(N)n(CC(C)C)c(=O)[nH]c3=O)CC2)c(C)c1` to `CCN1CCN(C(c2cccs2)C(C)NC(=S)Nc2cc(C)ccc2C)CC1` (centres unmarked), the “hERG current change (%, negative = inhibition) at 10uM” value falls from 12.7% to -68.5%.

Compared with `O=[N+]([O-])c1cc([As](=O)(O)O)ccc1O`, `Cc1csc(NC(=O)c2ccc(C)c([N+](=O)[O-])c2)n1` is lower in “hERG current change (%, negative = inhibition) at 10uM” value: 19.8% for the first, -41.6% for the second.

Going from `Cc1nn2cc(-c3ccc(Cl)cc3)cnc2c1Br` to `CC(=O)c1cnc2c(-c3ccc(Cl)cc3)cnn2c1C`, the “hERG current change (%, negative = inhibition) at 10uM” value falls from 10.3% to -1.45%.

Going from `Cc1ccc(NC(=O)C2Oc3ccccc3OC2C)cc1` (centres unmarked) to `Cc1ccc(O)c(C(CC(=O)NC(C)C)c2ccccc2)c1` (centres unmarked), the “hERG current change (%, negative = inhibition) at 10uM” value falls from 8.68% to 6.85%.

Compared with `CCCCC(=O)NC(=S)Nc1c(C)cc(Br)cc1C`, `Cc1ccc(C)c(NC(=S)NC(C)C(c2cccs2)N2CCOCC2)c1` (centres unmarked) is higher in “hERG current change (%, negative = inhibition) at 10uM” value: 2.71% for the first, 8.4% for the second.

Going from `COc1ccccc1C(=O)Nc1ccnn1C1CCN(C)CC1` to `COc1ccccc1C(=O)Nc1ccnn1C1CCN(C(C)CSC)CC1` (centres unmarked), the “hERG current change (%, negative = inhibition) at 10uM” value falls from -32.7% to -67%.

First: CSCC(C)N1CCC(n2nccc2NC(=O)c2ccccc2C)CC1 (centres unmarked)
Second: COc1ccc(C(=O)Nc2ccnn2C2CCN(C(C)CSC)CC2)cc1 (centres unmarked)
The “hERG current change (%, negative = inhibition) at 10uM” value of the first is lower: -16.6% for the first, 1.28% for the second.

First: Cc1ccccc1C(=O)Nc1ccnn1C1CCN(C(=O)c2cnsn2)CC1
Second: COc1ccccc1C(=O)Nc1ccnn1C1CCN(C(=O)c2cnsn2)CC1
The “hERG current change (%, negative = inhibition) at 10uM” value of the first is higher: -30.4% for the first, -62.2% for the second.

First: COCC(=O)N1CCC(n2nccc2NC(=O)c2ccccc2OC)CC1
Second: COc1ccccc1C(=O)Nc1ccnn1C1CCN(C(=O)C(C)(C)C)CC1
The “hERG current change (%, negative = inhibition) at 10uM” value of the first is higher: -1.85% for the first, -50.4% for the second.

Going from `COc1ccccc1C(=O)Nc1ccnn1C1CCN(C(=O)C2CCOC2)CC1` (centres unmarked) to `COc1ccccc1C(=O)Nc1ccnn1C1CCN(C(=O)c2ccoc2)CC1`, the “hERG current change (%, negative = inhibition) at 10uM” value falls from -35.9% to -47.4%.

First: COc1ccccc1C(=O)Nc1ccnn1C1CCN(C(=O)c2ccoc2C)CC1
Second: COc1ccccc1C(=O)Nc1ccnn1C1CCN(C2CCSCC2)CC1
The “hERG current change (%, negative = inhibition) at 10uM” value of the first is higher: -62.9% for the first, -70.9% for the second.

First: COc1ccc(C(=O)Nc2ccnn2C2CCN(C(=O)c3cnsn3)CC2)cc1
Second: COc1ccc(C(=O)Nc2ccnn2C2CCN(C3CCC3)CC2)cc1
The “hERG current change (%, negative = inhibition) at 10uM” value of the first is lower: -11.5% for the first, 20.7% for the second.

First: COc1ccc(-c2noc(CSc3nc(N)cc(=O)[nH]3)n2)cc1
Second: CCOC(=O)c1ccc(NC(=O)c2sc3nc4n(c(=O)c3c2C)CCC4)cc1
The “hERG current change (%, negative = inhibition) at 10uM” value of the first is lower: 0.145% for the first, 8.82% for the second.

Compared with `OCCC1CN(CC#Cc2ccccc2)CCN1Cc1ccccc1F` (centres unmarked), `O=C(COc1ccccc1)NCc1ccccc1` is higher in “hERG current change (%, negative = inhibition) at 10uM” value: -7.93% for the first, 4.64% for the second.

Compared with `Cc1[nH]c2ccccc2c1SCCN`, `O=C(COc1ccc(Cl)cc1)NCc1ccccc1` is lower in “hERG current change (%, negative = inhibition) at 10uM” value: 2.5% for the first, -10.4% for the second.

First: O=S(=O)(c1cccc(C(F)(F)F)c1)N1CCN(C(=S)NCc2ccco2)CC1
Second: CCc1cccc(NC(=O)C2CCCN(S(=O)(=O)c3cccnc3)C2)c1 (centres unmarked)
The “hERG current change (%, negative = inhibition) at 10uM” value of the first is lower: -5.8% for the first, -5.51% for the second.

Going from `CC(=O)N1c2ccc(S(=O)(=O)N(C)CC(=O)NC3CCCC3)cc2CC1C` (centres unmarked) to `CC(=O)Nc1cccc(C(=O)Nc2ccc(S(=O)(=O)NC3=NCCCCC3)cc2)c1`, the “hERG current change (%, negative = inhibition) at 10uM” value rises from -23.1% to 17%.

First: COC(=O)C1=C(c2ccc(Cl)c(C(F)(F)F)c2)C[C@@H]2CC[C@H]1N2C(=O)NCc1ccc2c(c1)OCO2
Second: CNCC(=O)Nc1ccc(Cl)c(C(F)(F)F)c1
The “hERG current change (%, negative = inhibition) at 10uM” value of the first is lower: -12.9% for the first, 17.6% for the second.

First: Cc1cc(-n2nc(C)cc2C)n2ncc(-c3ccccc3)c2n1
Second: O=C(COc1ccccc1)NCc1nnc2c3ccccc3c(-c3ccccc3)nn12
The “hERG current change (%, negative = inhibition) at 10uM” value of the first is higher: 16.2% for the first, -64.6% for the second.

Compared with `CCc1ccccc1N(C(=O)Cn1nnc2ccccc21)C(C(=O)NCCOC)c1ccco1` (centres unmarked), `O=C(COc1ccc(Cl)cc1)NCc1nnc2c3ccccc3c(-c3ccccc3)nn12` is lower in “hERG current change (%, negative = inhibition) at 10uM” value: -7.99% for the first, -66.9% for the second.

Going from `N#CCCOC1(C#CCN2CCCC2)CCCCC1` to `COCCCN1CN(Cc2ccccc2)CNC1=S`, the “hERG current change (%, negative = inhibition) at 10uM” value falls from 19.6% to 5.46%.

Compared with `O=C(Nc1nnc(CSCc2ccccc2F)s1)c1cccc([N+](=O)[O-])c1`, `O=C(COc1ccc(Cl)cc1)NCc1n[nH]c(=O)c2ccccc12` is lower in “hERG current change (%, negative = inhibition) at 10uM” value: -0.45% for the first, -13% for the second.

Compared with `Cc1ccccc1C(=O)Nc1ccnn1C1CCN(C2CCSCC2)CC1`, `Cc1ccccc1NC(=S)NC(C)C(c1cccs1)N1CCOCC1` (centres unmarked) is higher in “hERG current change (%, negative = inhibition) at 10uM” value: -49.5% for the first, 2.05% for the second.

First: CCCC1=Nc2cc(C(=O)N3CCC(C(N)=O)CC3)ccc2Sc2ccccc21
Second: CCN1CCN(C(c2cccs2)C(C)NC(=O)c2ccccc2)CC1 (centres unmarked)
The “hERG current change (%, negative = inhibition) at 10uM” value of the first is higher: 4.75% for the first, -1.79% for the second.

Going from `O=C(/C=C/c1ccc(OC2CSC2)cc1)c1ccccc1` to `O=C(COc1ccccc1)NCc1n[nH]c(=S)n1-c1ccccc1`, the “hERG current change (%, negative = inhibition) at 10uM” value rises from 10.1% to 17.5%.

Compared with `O=C(O)/C=C/C(=O)c1ccc(O)cc1`, `C/C(O)=C(\C#N)P(=O)(c1ccccc1)c1ccccc1` is higher in “hERG current change (%, negative = inhibition) at 10uM” value: 2.05% for the first, 11.6% for the second.

Going from `CCN1CCN(C(c2cccs2)C(C)NC(=S)Nc2cccc(C)c2C)CC1` (centres unmarked) to `Cc1cccc(NC(=S)NC(C)C(c2cccs2)N2CCN(C)CC2)c1C` (centres unmarked), the “hERG current change (%, negative = inhibition) at 10uM” value rises from -72.9% to -60.5%.

Compared with `CC(NC(=S)Nc1ccccc1Cl)C(c1cccs1)N1CCCC1` (centres unmarked), `Cc1ccccc1NC(=S)NC(C)C(c1ccccc1)N1CCN(C)CC1` (centres unmarked) is lower in “hERG current change (%, negative = inhibition) at 10uM” value: -10.2% for the first, -12.5% for the second.

First: Cc1cccc(NC(=S)NC(C)C(c2ccccc2)N2CCN(C)CC2)c1C (centres unmarked)
Second: Cc1ccc(C)c(NC(=S)NC(C)C(c2ccccc2)N2CCN(C)CC2)c1 (centres unmarked)
The “hERG current change (%, negative = inhibition) at 10uM” value of the first is lower: -50% for the first, -48% for the second.

Going from `CCN1CCN(C(c2cccs2)C(C)NC(=O)CC(C)C)CC1` (centres unmarked) to `CCN1CCN(C(c2cccs2)C(C)NC(=O)C(C)C)CC1` (centres unmarked), the “hERG current change (%, negative = inhibition) at 10uM” value rises from -6.37% to 9.03%.
